Most compounds without a hit are left out; they make up all but 7.5% or so of the library.
SMN2 splice up – increases expression of the SMN2 splice variant; HEK293 SMN2-luciferase splicing reporter, luminescence, 30-36 h; Potency, µM (series often up to 46.1 µM), usual class: activators; 210,000 tested, 2.8% active; AID 1458; also: nearly all actives have a fitted effect of over 55% in size
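qHTS luciferase splicing reporter: luminescence rises when SMN2 exon 7 is included in transfected HEK293 cells. Compound exposure lasted 30-36 h at 37C, with 4.5 mM final sodium butyrate as control, followed by a ONE-Glo read.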
KinaseGlo FLuc – Kinase-Glo luciferase inhibition (counter-screen) | Q27757 | Kinase-Glo luciferase, ATP luminescence, 8 min | Potency, µM (series often up to 38.3 µM), usual class: inhibitors | 200,000 tested, 0.28% active | AID 1379; also: nearly all actives have a fitted effect of over 60% in size
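Recombinant Kinase-Glo luciferase, 10 uM ATP (linear range), luciferin; imidazole pH 7.2 / KCl / MgCl2 / Tween / BSA buffer; 8 min RT; luminescence.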
Rab9 promoter act – activates the Rab9 promoter; Huh7 Rab9 promoter-luciferase reporter, luminescence, 24 h; Potency, µM (highest dose often 9.22 µM), most hits filed as activators; 320,000 tested, 2.8% active; also: nearly all actives have a fitted effect of over 60% in size
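Luminescence read-out: Huh7 cells stably expressing Rab9-luciferase, treated 24 h with compound at 37 °C, then lysed with luciferase reagent for 10 min at ambient before reading.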
ELG1 genotoxic – inducers of genotoxicity in HEK293T ELG1-luciferase cells; HEK293T ELG1-luciferase reporter, luminescence, 16 h; Potency, µM (highest dose often 46 µM), hits mostly activators; 330,000 tested, 1.3% active; AID 504466; also: nearly all actives have a fitted effect of over 60% in size
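Cells (2,000/well) expressing the ELG1-luciferase fusion are dosed by pin tool and kept 16 hr at 37 °C, 5% CO2. Signal comes from ONE-Glo luciferase reagent after 30 min at room temperature.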
NPC1 prom act – activates the NPC1 promoter; Huh7 NPC1 promoter luciferase reporter, 24 h; AID 485313; 320,000 tested, 2.4% active; Potency, µM (top dose mostly 9.22 µM), hits mostly activators; also: nearly all actives have a fitted effect of over 60% in size
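Readout is luciferase luminescence, reflecting NPC1 promoter activation in stably transfected Huh7 cells after 24 h compound exposure at 37 °C in reduced-serum medium with 10% FBS.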
FLuc modulator – firefly luciferase modulation, counter-screen for miR-21 project; P08659; purified FLuc, Km substrates, luminescence inhibition; Potency, µM (top dose mostly 57.5 µM), hits mostly inhibitors; 360,000 tested, 6.9% active; AID 588342; also: nearly all actives have a fitted effect of over 55% in size
Target sequence (P08659 whole entry, looked up): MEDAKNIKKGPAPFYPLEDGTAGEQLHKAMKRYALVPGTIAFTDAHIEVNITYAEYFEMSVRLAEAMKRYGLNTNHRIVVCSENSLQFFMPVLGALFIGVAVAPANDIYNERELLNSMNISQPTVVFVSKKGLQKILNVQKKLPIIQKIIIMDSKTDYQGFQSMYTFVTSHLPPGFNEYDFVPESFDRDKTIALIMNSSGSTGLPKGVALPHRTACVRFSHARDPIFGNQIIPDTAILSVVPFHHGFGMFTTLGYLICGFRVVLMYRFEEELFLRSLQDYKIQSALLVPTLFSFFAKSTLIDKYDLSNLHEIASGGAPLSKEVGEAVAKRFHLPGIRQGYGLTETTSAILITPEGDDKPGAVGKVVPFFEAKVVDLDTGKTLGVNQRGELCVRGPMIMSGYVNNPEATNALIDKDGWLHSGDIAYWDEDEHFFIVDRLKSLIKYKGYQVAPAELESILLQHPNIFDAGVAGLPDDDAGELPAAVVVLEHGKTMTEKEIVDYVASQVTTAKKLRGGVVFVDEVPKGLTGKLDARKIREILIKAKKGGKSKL
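Purified P. pyralis luciferase, 10 nM final, with Km-level 10 uM D-luciferin and 10 uM ATP in 50 mM Tris acetate pH 7.5, 10 mM Mg acetate, 0.01% Tween-20, 0.05% BSA; 6-point qHTS titration about 60 µM downward; luminescence read.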
Hits are given with their value; n = inactive; u = inconclusive; x = no result shown; [ ] = dose if it differs, or a comment. Calls follow the shape of the dose curve; as a rule, active = well fitted curve in the direction sought with a large enough effect; inconclusive = small, poorly fitted or top-dose-only effect, or another doubt; inactive = no such curve, though single readings can be large; an effect the other way counts as inactive or inconclusive.

SMILES | SMN2 splice up | KinaseGlo FLuc | Rab9 promoter act | ELG1 genotoxic | NPC1 prom act | FLuc modulator
c1ccc(-n2nnc3ccccc32)cc1 | x | x | n | n | n | n
Cn1cc(C(=O)N/N=C/c2ccc3c(c2)OCO3)c2ccccc21 | x | x | u | n | u | 8.5µM
CSCc1c(C(=O)Nc2ccc3c(c2)OCO3)oc2ccccc12 | x | x | n | n | n | 19µM
S=C=Nc1cccc(NC(=S)NCCCCNC(=S)Nc2cccc(N=C=S)c2)c1 | n | n | x | x | x | x
CCN1CCN(C(=O)C(Cc2ccccc2)NC(=O)c2ccc(Cl)c(S(=O)(=O)N(C)C)c2)CC1 (stereo not drawn) | x | x | x | n | x | x
C[C@H](CO)N1C[C@H](C)[C@@H](CN(C)S(=O)(=O)c2cccs2)Oc2c(NS(=O)(=O)c3cn(C)cn3)cccc2C1=O | x | x | x | n | x | x
O=C(Nc1ccc(Cl)cn1)c1ccc(Oc2ccccc2)cc1 | x | x | 2.24µM | u | 1.26µM | 3.38µM
COc1ccccc1/C=C/C=N/n1c(-c2cc(C)[nH]n2)n[nH]c1=S | n | n | n | n | n | 21µM
O=C(Nc1nc2ccccc2s1)c1c(F)cccc1Cl | x | x | u | u | u | 24µM
COC(=O)c1ccc(NC(=O)c2ccc(CN3CCOCC3)cc2)cc1 | n | n | n | n | n | u
COc1cccc(-c2nc(SCC(=O)Nc3ccc4c(c3)OCCO4)c(-c3ccccc3)[nH]2)c1 | n | x | x | x | x | 5.36µM
Cc1nc2cc(-c3cccc(F)c3)nn2c(C)c1CCC(=O)NC(C)CCc1ccco1 (stereo not drawn) | n | n | n | n | n | 15µM
Cc1ccc(-c2ccc(/C=C/C(=O)c3ccccc3)o2)cc1 | n | n | n | n | n | u
CCC(=O)Oc1ccc(C(=O)Nc2cccc(C(=O)NCC(C)C)c2)cc1 | x | n | n | n | n | 13.5µM
O=C(NCc1ccco1)c1sc2cc(F)ccc2c1Cl | 13µM | n | n | n | n | 15µM
O=C(CSc1nc2ncccc2[nH]1)NCc1ccco1 | x | x | n | n | n | n
O=C(CSc1ncnc2sccc12)NCc1ccc2c(c1)OCO2 | x | x | n | n | n | n
COc1ccc(C2=CC(c3sccc3C)n3nnnc3N2)cc1 (stereo not drawn) | n | n | 2.8µM | u | 2.8µM | n
O=C(Nn1cnnc1)c1cc2c(s1)CCCC2 | n | n | n | n | n | 21µM
Cc1ccc(N2NC(C)(c3cccs3)NC2=S)cc1 (stereo not drawn) | n | n | 3.5µM | u | 4.5µM | 9.5µM
COc1ccc(C(=O)Cn2nnc(-c3cccs3)n2)cc1 | n | n | 2.82µM | n | u | 9.53µM
N#C/C(=C\c1ccc(N2CCOCC2)o1)C(=O)NCCc1ccccc1 | n | n | n | n | n | 27µM
Cc1cc(NC(=O)C(=O)c2c(C)[nH]c3ccccc23)no1 | n | n | n | u | n | n
COCCn1c(SCC(=O)Nc2ccccc2)nc2c(oc3ccccc32)c1=O | n | n | n | 23µM | n | n
CN(C)c1ccc(/C=C/C(=O)c2ccc3c(c2)OCCO3)cc1[N+](=O)[O-] | n | n | n | n | n | 9.5µM
SMILES | SMN2 splice up | KinaseGlo FLuc | Rab9 promoter act | ELG1 genotoxic | NPC1 prom act | FLuc modulator
CNC(=O)c1cc2cccc(OC)c2oc1=O | n | n | n | n | n | n
CC1CN(c2ccc([N+](=O)[O-])nc2)CC(C)O1 (stereo not drawn) | n | n | n | n | n | n
COc1ccccc1N1CCN(C(=O)CSc2nc3ccccc3[nH]2)CC1 | n | n | n | n | n | n
COc1ccc(-c2cc(C(=O)N3CCC3)c3ccccc3n2)cc1OC | x | x | n | n | n | n
O=C(CCCCCn1c(=O)c2sccc2n(Cc2ccccc2Cl)c1=O)NCc1ccc2c(c1)OCO2 | n | x | x | x | x | n
O/N=C/c1ccc2ccccc2n1 | x | x | 2.82µM | u | u | u
CCCC(=O)Nc1ccc2nn(-c3ccc(CC)cc3)nc2c1 | n | x | x | x | x | u
COc1cccc(/C=N/NC(=O)c2cnccn2)c1O | x | x | n | n | n | 15.1µM
COc1ccc(CN(C)C(=O)c2ccc3c(=O)n4c(nc3c2)CCC4)cc1 | x | x | 1.78µM | u | 2.24µM | 8.49µM

From PubChem BioAssay
